D1 agonist: activates the human D1 dopamine receptor; P21728; HEK293 T-REx D1 cells, calcium flux, agonist mode; activation, % at 2 µM; hit rate 1% among 360,000; in the data active = activation above about 30%; note: 0% is about no effect
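Inducible HEK293 T-REx D1 cells, force-coupled to calcium signalling, were plated at 4000 cells/well with tetracycline and held overnight at 30 C. After no-wash calcium dye loading, compound-evoked calcium rise over 180 s flagged agonists.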
D3 antag: antagonists of human D3 dopamine receptor; P35462; D3R cells, DiscoveRx beta-arrestin luminescence, antagonist mode; hits give low values; max response, negative = inhibition, %; hit rate 2.5% among 360,000; in the data active = max response below about -50%; inconclusive = no clear call, values can overlap the other calls; note: % is set by controls: 0 for no effect and ±100 for the full control effect
Target sequence (P35462 whole entry, looked up): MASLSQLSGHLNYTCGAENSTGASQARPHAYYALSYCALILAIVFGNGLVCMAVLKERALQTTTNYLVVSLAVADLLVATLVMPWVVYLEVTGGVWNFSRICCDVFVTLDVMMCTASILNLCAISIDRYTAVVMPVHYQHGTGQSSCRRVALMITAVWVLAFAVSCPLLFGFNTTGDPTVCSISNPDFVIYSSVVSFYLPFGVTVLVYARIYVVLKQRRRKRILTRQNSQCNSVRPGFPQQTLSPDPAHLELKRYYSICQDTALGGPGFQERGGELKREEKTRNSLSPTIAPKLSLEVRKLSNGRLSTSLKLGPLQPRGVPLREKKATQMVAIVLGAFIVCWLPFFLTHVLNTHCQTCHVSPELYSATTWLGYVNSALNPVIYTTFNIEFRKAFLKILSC
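Cells expressing the human receptor were seeded at 1500 cells/well, incubated overnight at 37 degrees C in 5% CO2, then exposed to library compounds with dopamine controls for 90 minutes at 37 degrees C before luminescent detection.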
D1 potentiator: human D1 dopamine receptor positive modulation; P21728; AID 504651; HEK293 TREx D1 cells, calcium flux, dopamine EC20 potentiation; potentiation, % at 10 µM; hit rate 0.036% among 360,000; in the data active = potentiation above about 30%; note: 0% is about no effect
ERG Ets-DNA blk: blocks human ERG Ets domain binding to DNA | hit rate 0.028% among 370,000 | Potency, µM (top dose mostly 76.9 µM), inactives show at the top dose FP activity, negative = inhibition, most hits filed as inhibitors | fluorescence polarization, His-ERG Ets domain / labelled DNA; active = well fitted inhibition curve with a large enough effect in the polarisation, with a control signal flat; inconclusive = small, poorly fitted or top-dose-only effect, or effect the other way, or a change in a side signal; inactive = no such curve, though single readings can be large or run the other way; the % refers to the polarisation;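 note: polarization taken with two DNA probes labelled with fluorescein and Texas red; potency is the fitted concentration of half-maximal effect; % of control where 0% means no effect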
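His-tagged ERG Ets domain (1 uM in the protein solution; 300mM KCl, 50mM Tris-HCl, 1mM EDTA, 1mM DTT, pH 7.5) received compound, then a probe mix of 5 nM fluorescein-DNA and 100nM Texas-615-DNA. Fluorescence polarization was read for both dyes.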
D1 antag: antagonists of human D1 dopamine receptor; P21728; HEK293 TREx D1 cells, calcium flux, dopamine EC80; hits give low values; activity change, negative = inhibition, % at 10 µM; hit rate 3.2% among 360,000; in the data active = activity change below about -30%; note: % is set by controls: 0 for no effect and ±100 for the full control effect
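Allosteric or orthosteric antagonism assessed as attenuation of the calcium response to EC80 dopamine, added 180 s after compound, in induced HEK293 Trex D1 cells loaded with no-wash calcium dye.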
D3 ag: activates the human D3 dopamine receptor. P35462. D3R DiscoveRx beta-arrestin cells, luminescence, 90 min. max activation, %. hit rate 0.58% among 410,000; in the data active = max activation above about 30%; note: 0% is about no effect
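Cells at 1500/well, incubated overnight, then treated with pinned compounds (dopamine as control) for 90 min at 37 degrees C. DiscoveRx reagent added for 30 - 60 minutes at room temperature; luminescence read.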
* marks the source's active call; other numbers are inactive results; u = inconclusive; x = no result given; ! = repeats disagree. A selection: hits, their analogues and other compounds. The true share with any hit is near 6.1%.

SMILES	D1 agonist	D3 antag	D1 potentiator	ERG Ets-DNA blk	D1 antag	D3 ag
C/C(=N\Nc1ccc(S(=O)(=O)Nc2ccccc2)cc1[N+](=O)[O-])c1ccncc1	0.6	x	-3.9	x	-32.1*	x
COc1cc(/C=C2/SC(=S)N(CC(=O)NC(C)(C)C)C2=O)cc(OC)c1OC	4.6	18.1	-4.8	x	-4.4	-4.1
COc1cc(C=O)ccc1OCCOc1ccccc1[N+](=O)[O-]	5.5	-61.7*	-4.0	3.6%	-37.3*	-1.9
Cc1ccc(-c2cn3cccnc3n2)cc1NC(=O)C(C)(C)Oc1ccc(Cl)cc1	-0.1	x	5.1	0.6%	-2.3	-8.5
O=C(C1CCN(S(=O)(=O)c2cccc3cccnc23)CC1)N1CCCC1	1.3	-78.5*	-6.5	4.5%	-1.5	-12.7
CCC(C)NCCOCCOc1ccc(Cl)cc1Br (stereo not given)	14.1	-82.8*	-2.9	-4.2%	-27.2	-20.6
COc1cc(OC)c(OC)cc1/C=C/C(=O)c1ccc(NS(=O)(=O)c2ccc(C)cc2)cc1	24.4	97.2	-0.6	-0.8%	-13.4	30.7*
COc1ccc(NC(=O)CN2CCN(C(=O)C3CCCO3)CC2)c(OC)c1 (stereo not given)	50.0*	14.0	3.1	0.7%	4.2	1.8
CC(C)Oc1ccc(C(=O)OC(C)C(=O)NC2CCCCC2C)cc1 (stereo not given)	9.7	-10.9	-7.3	-13.1%	-48.3*	0.8
O=c1oc2c(CN3CCCCCC3)c(O)ccc2cc1-c1nc2ccccc2[nH]1	240.7*	x	3.0	x	-6.2	x
CC(C)(C)OC(=O)CNC(=O)c1[nH]cnc1C(=O)Nc1ccc(Cl)cc1	2.0	22.5	-2.5	6.1%	0.2	4.5
CCC(=O)N1c2ccc(S(=O)(=O)CCC(=O)NCc3cccc(OC)c3)cc2CC1C (stereo not given)	-1.4	x	2.6	0.1%	-14.7	1.1
CCOC(=O)Cc1csc(NC(=O)CN2C(=O)c3ccccc3C2=O)n1	1.1	8.8	-7.2	12.1%	-25.9	9.8
CCNC(=O)C1CCCN(c2nnc(C)c3c(C)n(-c4ccc(C)cc4)nc23)C1 (stereo not given)	3.7	x	-0.9	-2.9%	1.8	0.2
CCNC(=O)CSc1nc(-c2ccc(F)cc2)cs1	0.3	9.8	-6.7	-11.7%	-30.6*	2.4
COC(=O)CN1C(c2ccc(OC)cc2)=Nc2ccc(Cl)cc2C1c1ccccc1 (stereo not given)	3.3	-60.0*	-1.9	-14.6%	-18.5	-16.2
Fc1ccc(-c2cc(C(F)(F)F)nc(NCc3ccccc3)n2)cc1	36.1*	x	1.3	5.6%	-3.2	-10.0
CSc1nccc(Oc2cccc(C#N)c2)n1	1.9	-6.3	-10.2	8.7%	-33.0*	-6.7
CN1CCC(OC2c3ccccc3CCc3ccccc32)CC1	x	-98.8*	x	x	x	-1.5
O=C(CCNS(=O)(=O)c1ccccc1C(F)(F)F)NCCCc1ccccc1	0.4	-5.5	1.5	-5.0%	-15.1	5.4
Cc1cccc(-c2nc(CCNC(=O)c3ccccc3Br)cs2)c1	3.0	x	-6.2	2.0%	-38.7*	-13.6
COc1ccc(-n2cc(CNC3CCC(O)CC3)c(-c3cccc(F)c3)n2)cc1 (stereo not given)	36.3*	6.7	2.6	7.7%	5.3	7.5
CN(C1CCCC1)C1CCN(C(=O)CNC(=O)/C=C/c2ccc(F)cc2)CC1	2.2	-0.2	-2.0	-3.5%	-1.2	-34.8
O=C(O)CSc1cc(NS(=O)(=O)c2ccc(Cl)cc2)c2ccccc2c1O	0.2	0.0	2.2	-6.0%	27.0	-11.6
O=C(CCN1CCN2CCCC2C1)N1c2ccccc2Sc2ccc(Cl)cc21 (stereo not given)	10.8	-53.8*	-7.7	1.9%	-16.3	-16.1
SMILES	D1 agonist	D3 antag	D1 potentiator	ERG Ets-DNA blk	D1 antag	D3 ag
COCCNc1nc2c(S(=O)(=O)c3ccc(C)c(C)c3)nnn2c2ccc(Cl)cc12	0.7	x	-8.1	5.4%	-63.6*	2.1
Cc1ccccc1NC(=O)c1c(F)c(F)c(F)c(F)c1F	1.5	-11.0	12.5	-1.7%	-13.0	-10.6
N#CC(C(=O)NC1CCCCC1)c1nc2ccccc2nc1N1CCN(c2ccccc2F)CC1 (stereo not given)	10.4	-6.7	-2.6	0.8%	-34.7*	4.5
Cc1cc(O)cc2c1C(=O)/C(=C/c1ccco1)O2	42.3*	6.4	-4.2	19.2%	-6.4	4.3
O=C(NCCc1ccccc1)C(=O)NCC(c1cccnc1)N1CCN(c2ccc(F)cc2)CC1 (stereo not given)	32.8*	x	1.4	1.2%	3.7	5.8
CSc1nc2ncc(-c3ccsc3)c(N)n2n1	0.6	0.9	3.0	0.1%	-2.7	-2.7
COC(=O)c1ccc2c(c1)N(Cc1ccc(Cl)cc1)C(=O)c1ccccc1S2	3.9	x	0.2	2.0%	10.5	6.9
COc1cccc(C(=O)Nc2c3c(nn2-c2ccc(Cl)cc2)CS(=O)(=O)C3)c1	-3.5	x	0.2	-1.4%	-32.8*	-6.3
O=C(Nc1nnc(S(=O)(=O)N2CCCc3ccccc32)s1)c1ccccc1	-0.5	x	0.5	2.6%	-32.8*	-14.0
Cc1nc(NC(=O)c2ccco2)sc1-c1csc(Nc2ccc(Cl)cc2)n1	-0.5	57.0	-3.0	4.9%	5.7	51.7*
Cc1cccc(NC(=O)C2CCN(S(=O)(=O)c3cccc4nsnc34)CC2)c1	-1.3	-19.5	-0.8	-5.9%	-25.1	-10.5
O=C(O)CCCC(=O)N1CCN(c2ncccn2)CC1	2.2	1.3	-9.7	1.7%	-36.0*	0.3
COc1cc(/C=C2\CC/C(=C\c3cc(OC)c(OC)c(OC)c3)C2=O)cc(OC)c1OC	1.9	-4.3	-3.4	1.1%	2.3	-7.9
N#Cc1c(C(F)(F)F)cc(-c2cccs2)nc1SCC(=O)Nc1ccc(Cl)cc1	81.4*	x	1.6	-0.2%	5.8	6.1
O=C1C2C3C=CC(CC3)C2C(=O)N1/N=C/c1ccccc1O (stereo not given)	5.2	-64.8*	-7.0	x	7.6	1.9
CCn1c(=O)c(C(=O)Nc2ccccc2)c(O)c2ccccc21	3.2	-6.8	-2.4	-11.1%	-3.3	-4.3
CC(C)(C)OC(=O)n1cc(/C=N/NC(=O)c2ccco2)c2ccccc21	2.9	1.6	-1.5	2.3%	-4.7	0.6
CCO[C@H]1OC(C(N)=O)=C[C@@H](C)[C@@H]1CCCO	-5.5	22.4	-1.7	-9.3%	-14.8	11.1

Screening results: PubChem, National Center for Advancing Translational Sciences (NCATS)
